# About 79,000 compounds went through this panel and 15% of them were active in at least one assay; those are over-represented in the sample as a whole. Unmarked numbers belong to inactive results. Activity calls are given as the source filed them. No stated cut-off is given here; in the data, active means growth inhibition above about 70%; inactive means the rest.
# Assays:
# [1] = NCI Yeast Anticancer Drug Screen. Data for the rad52 strain (AID 147);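 further: 0% = growth of vehicle-treated control cultures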; settings: S. cerevisiae rad52 mutant growth inhibition, active compounds read high
# How it was run: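 Inhibition of yeast growth, referenced to vehicle controls, was the measured output for a strain with defective DNA damage repair.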
# [2] = NCI Yeast Anticancer Drug Screen. Data for the wt1 strain (AID 149);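 further: 0% = growth of vehicle-treated wt1 cultures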; settings: S. cerevisiae wt1 strain (SPY 50644) growth inhibition, active compounds read high
# How it was run: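 Measured: growth of wt1 yeast under compound versus vehicle treatment, reported as inhibition.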
# [3] = NCI Yeast Anticancer Drug Screen. Data for the rad50EPP+ strain (AID 151);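 further: 0% = growth of vehicle-treated control cultures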; settings: S. cerevisiae rad50 mutant strain, active compounds read high
# How it was run: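 Genetically defined yeast (rad50EPP+, DNA damage repair alteration) is grown with compound, and inhibition of growth is expressed relative to vehicle-treated controls.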
# [4] = NCI Yeast Anticancer Drug Screen. Data for the mgt1 strain (AID 153); settings: S. cerevisiae mgt1 mutant growth inhibition, active compounds read high
# How it was run: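 In the mgt1 strain, test compounds were added and growth inhibition was determined relative to vehicle-treated controls.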
# [5] = NCI Yeast Anticancer Drug Screen. Data for the rad50 strain (AID 155);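 further: 0% = growth of vehicle-only cultures of the same strain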; settings: S. cerevisiae rad50 strain growth inhibition, active compounds read high
# How it was run: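 Growth of the mutant yeast was measured after compound exposure and referenced to vehicle-treated cultures.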
# [6] = NCI Yeast Anticancer Drug Screen. Data for the mec2-1 strain (AID 157); settings: S. cerevisiae mec2-1 strain, active compounds read high
# How it was run: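 Each compound was tested on mec2-1 yeast, a strain altered in DNA damage repair or cell cycle control. Growth inhibition is reported relative to vehicle.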
# [7] = NCI Yeast Anticancer Drug Screen. Data for the rad14 strain (AID 159);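 further: 0% = growth of vehicle-treated control cultures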; settings: S. cerevisiae rad14 strain growth inhibition, active compounds read high
# How it was run: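 Here, inhibition of yeast growth was measured after compound exposure, using a strain with a genetic defect in DNA damage repair and vehicle-treated cultures as the reference.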
# [8] = NCI Yeast Anticancer Drug Screen. Data for the sgs1 mgt1 strain (AID 161);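 further: 0% = growth of cultures given vehicle only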; settings: S. cerevisiae sgs1 mgt1 strain, active compounds read high
# How it was run: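 Mutant yeast exposed to compound; growth scored against vehicle-only wells.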
# [9] = NCI Yeast Anticancer Drug Screen. Data for the CLN2oe strain (AID 163);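 further: 0% = growth of vehicle-only control cultures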; settings: S. cerevisiae CLN2oe strain, active compounds read high
# How it was run: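 First, the altered yeast strain was treated with each compound; second, its growth was measured; finally, inhibition was derived by comparison with vehicle controls.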
# [10] = NCI Yeast Anticancer Drug Screen. Data for the cln2 rad14 strain (AID 165);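 further: 0% = growth equal to vehicle treated cultures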; settings: S. cerevisiae cln2 rad14 strain, active compounds read high
# How it was run: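 Test compounds were added to cln2 rad14 yeast cultures; inhibition of growth was then determined by comparison with vehicle treatment.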
# [11] = NCI Yeast Anticancer Drug Screen. Data for the bub3 strain (AID 167); settings: S. cerevisiae bub3 mutant strain, active compounds read high
# How it was run: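 Whole-cell yeast assay. The mutant strain was incubated with compounds, and growth inhibition was determined by comparison with vehicle-treated cells.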
# [12] = NCI Yeast Anticancer Drug Screen. Data for the wt2 strain (AID 169);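 further: 0% = growth of vehicle-treated yeast cultures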; settings: S. cerevisiae wt2 strain growth inhibition, active compounds read high
# How it was run: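 The panel's yeast strains carry defined changes in DNA repair or cell cycle genes. Each strain is grown with compound, and growth loss is scored relative to vehicle.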
# [13] = NCI Yeast Anticancer Drug Screen. Data for the mlh1 strain (AID 171);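 further: 0% = growth of vehicle-treated control cultures of the same strain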; settings: S. cerevisiae mlh1 strain growth inhibition, active compounds read high
# How it was run: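 Inhibition values reflect reduced yeast growth in the presence of compound, referenced to vehicle controls, using a strain chosen for its alteration in DNA repair or cell cycle control.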
# [14] = NCI Yeast Anticancer Drug Screen. Data for the sgs1 strain (AID 173);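 further: 0% = growth of vehicle-only control cultures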; settings: S. cerevisiae sgs1 mutant, active compounds read high
# How it was run: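 Vehicle-treated cultures served as reference for growth inhibition of a yeast strain altered in DNA damage repair or cell cycle control after compound exposure.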
# [15] = NCI Yeast Anticancer Drug Screen. Data for the mlh1 rad18 strain (AID 175); settings: S. cerevisiae mlh1 rad18 strain growth inhibition, active compounds read high
# How it was run: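 Inhibition values reflect reduced growth of mutant yeast versus vehicle-treated controls following compound exposure; the mutations affect DNA damage repair.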
# [16] = NCI Yeast Anticancer Drug Screen. Data for the rad18 strain (AID 177); settings: S. cerevisiae rad18 mutant growth inhibition, active compounds read high
# How it was run: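 Steps: expose repair-mutant yeast to compound; measure growth; express as inhibition relative to vehicle control.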
# [17] = at 5.0 µM (retest, dose inferred, filed as 0.5)
# [18] = at 50.0 µM (retest, dose inferred, filed as 5.0)
smiles,measurement,setting,value
COc1cc2oc3ccccc3c(=O)c2cc1CSc1ccccc1N,growth inhibition,[1]; at 1.2 µM,-1%
same,growth inhibition,[1]; at 3.7 µM,1%
same,growth inhibition,[1]; at 11.0 µM,1%
same,growth inhibition,[1]; at 33.0 µM,8%
same,growth inhibition,[1]; at 100.0 µM,8%
same,growth inhibition,[2]; at 1.2 µM,-1%
same,growth inhibition,[2]; at 3.7 µM,-1%
same,growth inhibition,[2]; at 11.0 µM,-1%
same,growth inhibition,[2]; at 33.0 µM,-2%
same,growth inhibition,[2]; at 100.0 µM,0%
same,growth inhibition,[3]; at 1.2 µM,-5%
same,growth inhibition,[3]; at 3.7 µM,1%
same,growth inhibition,[3]; at 11.0 µM,4%
same,growth inhibition,[3]; at 33.0 µM,14%
same,growth inhibition,[3]; at 100.0 µM,16%
same,growth inhibition,[4]; at 1.2 µM,1%
same,growth inhibition,[4]; at 3.7 µM,0%
same,growth inhibition,[4]; at 11.0 µM,-2%
same,growth inhibition,[4]; at 33.0 µM,-2%
same,growth inhibition,[4]; at 100.0 µM,6%
same,growth inhibition,[5]; at 1.2 µM,0%
same,growth inhibition,[5]; at 3.7 µM,0%
same,growth inhibition,[5]; [17],9%
same,growth inhibition,[5]; at 11.0 µM,1%
same,growth inhibition,[5]; at 33.0 µM,6%
same,growth inhibition,[5]; [18],26%
same,growth inhibition,[5]; at 50.0 µM,44.9%
same,growth inhibition,[5]; at 100.0 µM,7%
same,growth inhibition,[6]; at 1.2 µM,-2%
same,growth inhibition,[6]; at 3.7 µM,-1%
same,growth inhibition,[6]; [17],8%
same,growth inhibition,[6]; at 11.0 µM,-1%
same,growth inhibition,[6]; at 33.0 µM,2%
same,growth inhibition,[6]; [18],8%
same,growth inhibition,[6]; at 50.0 µM,-19.2%
same,growth inhibition,[6]; at 100.0 µM,15%
same,growth inhibition,[7]; at 1.2 µM,0%
same,growth inhibition,[7]; at 3.7 µM,-6%
same,growth inhibition,[7]; at 11.0 µM,-5%
same,growth inhibition,[7]; at 33.0 µM,-18%
same,growth inhibition,[7]; at 100.0 µM,-16%
same,growth inhibition,[8]; [17],3%
same,growth inhibition,[8]; [18],48%
same,growth inhibition,[8]; at 50.0 µM,39.8%
same,growth inhibition,[9]; at 1.2 µM,-4%
same,growth inhibition,[9]; at 3.7 µM,3%
same,growth inhibition,[9]; at 11.0 µM,-1%
same,growth inhibition,[9]; at 33.0 µM,2%
same,growth inhibition,[9]; at 100.0 µM,3%
same,growth inhibition,[10]; [17],2%
same,growth inhibition,[10]; [18],34%
same,growth inhibition,[10]; at 50.0 µM,27.5%
same,growth inhibition,[11]; at 1.2 µM,-1%
same,growth inhibition,[11]; at 3.7 µM,2%
same,growth inhibition,[11]; [17],4%
same,growth inhibition,[11]; at 11.0 µM,35%
same,growth inhibition,[11]; at 33.0 µM,54%
same,growth inhibition,[11]; [18],71% (active)
same,growth inhibition,[11]; at 50.0 µM,72.4% (active)
same,growth inhibition,[11]; at 100.0 µM,74% (active)
same,growth inhibition,[12]; at 1.2 µM,-1%
same,growth inhibition,[12]; at 3.7 µM,-2%
same,growth inhibition,[12]; at 11.0 µM,-2%
same,growth inhibition,[12]; at 33.0 µM,3%
same,growth inhibition,[12]; at 100.0 µM,7%
same,growth inhibition,[13]; at 1.2 µM,-5%
same,growth inhibition,[13]; at 3.7 µM,0%
same,growth inhibition,[13]; at 11.0 µM,-1%
same,growth inhibition,[13]; at 33.0 µM,2%
same,growth inhibition,[13]; at 100.0 µM,-7%
same,growth inhibition,[14]; at 1.2 µM,1%
same,growth inhibition,[14]; at 3.7 µM,1%
same,growth inhibition,[14]; at 11.0 µM,5%
same,growth inhibition,[14]; at 33.0 µM,15%
same,growth inhibition,[14]; at 100.0 µM,20%
same,growth inhibition,[15]; [17],15%
same,growth inhibition,[15]; [18],31%
same,growth inhibition,[15]; at 50.0 µM,39.9%
same,growth inhibition,[16]; at 1.2 µM,-14%
same,growth inhibition,[16]; at 3.7 µM,-7%
same,growth inhibition,[16]; at 11.0 µM,-12%
same,growth inhibition,[16]; at 33.0 µM,8%
same,growth inhibition,[16]; at 100.0 µM,3%
CCOc1ccc(N)c(S)c1,growth inhibition,[1]; at 1.2 µM,1%
same,growth inhibition,[1]; at 3.7 µM,3%
same,growth inhibition,[1]; at 11.0 µM,10%
same,growth inhibition,[1]; at 33.0 µM,79% (active)
same,growth inhibition,[1]; at 100.0 µM,97% (active)
same,growth inhibition,[2]; at 1.2 µM,0%
same,growth inhibition,[2]; at 3.7 µM,4%
same,growth inhibition,[2]; at 11.0 µM,7%
same,growth inhibition,[2]; at 33.0 µM,38%
same,growth inhibition,[2]; at 100.0 µM,97% (active)
same,growth inhibition,[3]; at 1.2 µM,0%
same,growth inhibition,[3]; at 3.7 µM,-4%
same,growth inhibition,[3]; at 11.0 µM,10%
same,growth inhibition,[3]; at 33.0 µM,97% (active)
same,growth inhibition,[3]; at 100.0 µM,96% (active)
same,growth inhibition,[4]; at 1.2 µM,0%
same,growth inhibition,[4]; at 3.7 µM,-1%
same,growth inhibition,[4]; at 11.0 µM,6%
same,growth inhibition,[4]; at 33.0 µM,71% (active)
same,growth inhibition,[4]; at 100.0 µM,98% (active)
same,growth inhibition,[5]; at 1.2 µM,1%
same,growth inhibition,[5]; at 3.7 µM,-45%
same,growth inhibition,[5]; [17],0%
same,growth inhibition,[5]; at 11.0 µM,34%
same,growth inhibition,[5]; at 33.0 µM,88% (active)
same,growth inhibition,[5]; [18],98% (active)
same,growth inhibition,[5]; at 50.0 µM,93.6% (active)
same,growth inhibition,[5]; at 100.0 µM,97% (active)
same,growth inhibition,[6]; at 1.2 µM,0%
same,growth inhibition,[6]; at 3.7 µM,4%
same,growth inhibition,[6]; [17],-1%
same,growth inhibition,[6]; at 11.0 µM,17%
same,growth inhibition,[6]; at 33.0 µM,68%
same,growth inhibition,[6]; [18],96% (active)
same,growth inhibition,[6]; at 50.0 µM,91.3% (active)
same,growth inhibition,[6]; at 100.0 µM,98% (active)
same,growth inhibition,[7]; at 1.2 µM,-2%
same,growth inhibition,[7]; at 3.7 µM,-7%
same,growth inhibition,[7]; at 11.0 µM,1%
same,growth inhibition,[7]; at 33.0 µM,54%
same,growth inhibition,[7]; at 100.0 µM,98% (active)
same,growth inhibition,[8]; [17],9%
same,growth inhibition,[8]; [18],97% (active)
same,growth inhibition,[8]; at 50.0 µM,98.2% (active)
same,growth inhibition,[9]; at 1.2 µM,0%
same,growth inhibition,[9]; at 3.7 µM,-6%
same,growth inhibition,[9]; at 11.0 µM,-4%
same,growth inhibition,[9]; at 33.0 µM,4%
same,growth inhibition,[9]; at 100.0 µM,91% (active)
same,growth inhibition,[10]; [17],9%
same,growth inhibition,[10]; [18],98% (active)
same,growth inhibition,[10]; at 50.0 µM,97% (active)
same,growth inhibition,[11]; at 1.2 µM,0%
same,growth inhibition,[11]; at 3.7 µM,4%
same,growth inhibition,[11]; [17],1%
same,growth inhibition,[11]; at 11.0 µM,23%
same,growth inhibition,[11]; at 33.0 µM,97% (active)
same,growth inhibition,[11]; [18],27%
same,growth inhibition,[11]; at 50.0 µM,98% (active)
same,growth inhibition,[11]; at 100.0 µM,96% (active)
same,growth inhibition,[12]; at 1.2 µM,-1%
same,growth inhibition,[12]; at 3.7 µM,8%
same,growth inhibition,[12]; at 11.0 µM,3%
same,growth inhibition,[12]; at 33.0 µM,86% (active)
same,growth inhibition,[12]; at 100.0 µM,97% (active)
same,growth inhibition,[13]; at 1.2 µM,0%
same,growth inhibition,[13]; at 3.7 µM,3%
same,growth inhibition,[13]; at 11.0 µM,10%
same,growth inhibition,[13]; at 33.0 µM,82% (active)
same,growth inhibition,[13]; at 100.0 µM,98% (active)
same,growth inhibition,[14]; at 1.2 µM,-3%
same,growth inhibition,[14]; at 3.7 µM,0%
same,growth inhibition,[14]; at 11.0 µM,18%
same,growth inhibition,[14]; at 33.0 µM,97% (active)
same,growth inhibition,[14]; at 100.0 µM,96% (active)
same,growth inhibition,[15]; [17],2%
same,growth inhibition,[15]; [18],98% (active)
same,growth inhibition,[15]; at 50.0 µM,92% (active)
same,growth inhibition,[16]; at 1.2 µM,1%
same,growth inhibition,[16]; at 3.7 µM,0%
same,growth inhibition,[16]; at 11.0 µM,9%
same,growth inhibition,[16]; at 33.0 µM,85% (active)
same,growth inhibition,[16]; at 100.0 µM,95% (active)

# Reference: PubChem BioAssay (NCI)
